Measured values reported in PubChem BioAssay (EPA / NIEHS).
Records with an inconclusive call do not appear. The source made the active and inactive calls. How the source made its calls: active means hit-call score of the fitted dose curve at least 0.9, where 1 is the maximum; inconclusive means response in the unintended direction; inactive means score below 0.9.

read-out: Broad substrate specificity ATP-binding cassette transporter ABCG2 (Homo sapiens) (UniProt Q9UNQ0); test: CLD_ABCG2_6hr: CellzDirect (CLD) Gene Expression Assay for ABC Transporter (ABCG2) at 6 hours (AID 2283660)
Protocol: CLD_6hr is a cell-based, multiplexed-readout assay that uses hepatocyte, a human liver primary cell, with measurements taken at 6 hours after chemical dosing in a 96-well plate.CLD_ABCG2_6hr is one of 16 assay component(s) measured or calculated from the CLD_6hr assay. It is designed to make measurements of mRNA induction, a form of inducible reporter, as detected with chemiluminescence signals by Quantitative Nuclease Protection Assay (qNPA) technology.Data from the assay component CLD_ABCG2_6hr was analyzed at the endpoint, CLD_ABCG2_6hr, in the positive analysis fitting direction relative to DMSO as the negative control and baseline of activity. Using a type of inducible reporter, gain-of-signal activity can be used to understand changes in the reporter gene as they relate to the gene ABCG2. Furthermore, this assay endpoint can be referred to as a primary readout. To generalize the intended target to other relatable targets, this assay endpoint is annotated to the transporter intended target family, where subfamily is ABC transporter.
Human hepatocyte cultures were treated daily for two consecutive days with fresh dosing solutions containing appropriate concentrations of the 320 ToxCast chemicals (chemical identities were blinded to CellzDirect and other ToxCast collaborators), vehicle control (0.2% DMSO), and positive control inducers as summarized in Table 1. Due to the large number of treatment groups and chemicals examined, the ToxCast chemicals were divided into two groups (spanning two independent cultures of hepatocytes from separate donor preparations (Hu778: ToxCast plates 1 and 2; Hu776: ToxCast plates 3 and 4). Each preparation of human hepatocyte cultures was treated with respective vehicle control, medium only control, set of six positive controls/reference chemicals for the five hepatic receptor pathways, and a subset of eight of the ToxCast chemicals (indoxacarb, pyrithiobac-sodium, norflurazon, cyhalofop-butyl, methomyl, thiram, acetochlor, and propiconazole). These replicate data, coupled with internal replicates designed within the blinded ToxCast chemical library, provided additional data to evaluate interindividual differences between hepatocyte preparations and their potential impact on chemical profiles.Cell morphology and integrity were evaluated using phase-contrast microscopy as an indicator of hepatocyte cell health (Tyson & Green, 1987). Cultures for each treatment group (i.e., media, vehicle [0.2% DMSO], positive control inducers [multiple concentrations], and the ToxCast chemicals [multiple concentrations]) were observed and cell morphology was assessed relative to vehicle control cultures at each harvest time point (0, 6, 24, or 48 h). […] Images were evaluated at the conclusion of the study to assess changes in cell integrity and account for the effects of chemical exposure on uncharacteristic changes in concentration-dependent gene expression profiles. The results from these determinations of apparent cytotoxicity were annotated (yes/no) alongside the corresponding qNPA data for reference.At the conclusion of each treatment period, hepatocyte cultures (96-well) were washed with 1 volume of HBSS, lysed by addition of 25 ul ArrayPlate lysis buffer (HTG, Tucson, AZ), and 70 ul/well of Denaturation Oil, denatured by incubation at 95C for 10 min, and frozen at approximately -70C until analysis by nuclease protection assay (qNPA) (Roberts et al., 2007). For qNPA analysis, cell lysates were thawed at 50C for approximately 30 min, qNPA probes were added, and samples were incubated at 95C for 10 min to begin the detection process by denaturing the target RNA, dissociating the duplexes and secondary structure hybridization. At the conclusion of the hybridization period, S1 nuclease reagent was added to each sample to digest all nonprotected nucleotides at 50C for 60-90 min. […]

Broad substrate specificity ATP-binding cassette transporter ABCG2 (Homo sapiens), sequence (Q9UNQ0 whole entry, looked up): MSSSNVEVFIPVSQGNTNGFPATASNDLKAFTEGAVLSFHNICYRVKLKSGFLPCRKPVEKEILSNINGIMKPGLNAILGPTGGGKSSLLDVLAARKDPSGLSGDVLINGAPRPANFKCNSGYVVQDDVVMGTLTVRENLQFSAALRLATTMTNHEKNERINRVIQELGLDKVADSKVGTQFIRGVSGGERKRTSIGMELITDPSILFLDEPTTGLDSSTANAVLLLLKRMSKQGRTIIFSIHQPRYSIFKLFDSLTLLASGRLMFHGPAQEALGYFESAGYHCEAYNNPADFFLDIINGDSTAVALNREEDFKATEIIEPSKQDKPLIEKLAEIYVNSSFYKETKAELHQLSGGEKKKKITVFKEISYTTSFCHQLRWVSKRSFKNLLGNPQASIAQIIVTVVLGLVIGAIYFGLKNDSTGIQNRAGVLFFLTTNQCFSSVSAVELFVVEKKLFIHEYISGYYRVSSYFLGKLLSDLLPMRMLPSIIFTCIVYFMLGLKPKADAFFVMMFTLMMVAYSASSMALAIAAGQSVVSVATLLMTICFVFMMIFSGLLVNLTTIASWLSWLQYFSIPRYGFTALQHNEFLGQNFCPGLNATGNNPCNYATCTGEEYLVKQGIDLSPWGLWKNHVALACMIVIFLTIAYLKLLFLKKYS

Structure (SMILES) | outcome
COP(=S)(OC)Oc1nc(Cl)c(Cl)cc1Cl | inactive
CC(C)(C)c1ccc(CSc2cnn(C(C)(C)C)c(=O)c2Cl)cc1 | inactive
N#CC(CCc1ccc(Cl)cc1)(Cn1cncn1)c1ccccc1 (configuration not stated) | inactive
C#CCOS(=O)OC1CCCCC1Oc1ccc(C(C)(C)C)cc1 (configuration not stated) | inactive
CN(C)C(=S)SSC(=S)N(C)C | inactive
COc1nc(C)nc(NC(=O)NS(=O)(=O)c2ccccc2CCC(F)(F)F)n1 | inactive
O=C(O)COc1nc(Cl)c(Cl)cc1Cl | inactive
COC(=O)c1ccccc1C(=O)OC | inactive
COC(=O)C=C(C)OP(=O)(OC)OC | inactive
OC(c1ccc(Cl)cc1)(c1cncnc1)c1ccccc1Cl (configuration not stated) | inactive
C=CCC1=C(C)[C@@H](OC(=O)[C@@H]2[C@@H](C=C(C)C)C2(C)C)CC1=O | inactive
O=C(Nc1ccccc1)Nc1ccnc(Cl)c1 | inactive
CNC(=S)S | inactive
COP(N)(=O)SC (configuration not stated) | inactive
CCON=C(CC)C1=C(O)CC(c2c(C)cc(C)cc2C)CC1=O (configuration not stated) | inactive
CS/C(C)=N/OC(=O)N(C)SN(C)C(=O)O/N=C(\C)SC | inactive
COc1nc(NC(C)C)nc(NC(C)C)n1 | inactive
Cc1c(F)c(F)c(COC(=O)C2C(/C=C(\Cl)C(F)(F)F)C2(C)C)c(F)c1F (configuration not stated) | inactive
CCCN(CCC)c1c([N+](=O)[O-])cc(S(N)(=O)=O)cc1[N+](=O)[O-] | inactive

Structure (SMILES) | outcome
CC(C)Oc1cc(-n2nc(C(C)(C)C)oc2=O)c(Cl)cc1Cl | inactive
COC(=O)N(OC)c1ccccc1COc1ccn(-c2ccc(Cl)cc2)n1 | inactive
CCCCNC(=O)n1c(NC(=O)OC)nc2ccccc21 | inactive
C=CCC1=C(C)C(OC(=O)C2C(C=C(C)C)C2(C)C)CC1=O (configuration not stated) | inactive
CCCCNC(=O)OCC#CI | inactive
Fc1ccc(Oc2ccnc3cc(Cl)cc(Cl)c23)cc1 | inactive
COc1nc(C)nc(NC(=O)NS(=O)(=O)c2ccccc2Cl)n1 | inactive
Cc1ccc(-c2c(Cl)nc(C#N)n2S(=O)(=O)N(C)C)cc1 | inactive
CCOc1cc(Oc2ccc(C(F)(F)F)cc2Cl)ccc1[N+](=O)[O-] | inactive
CCc1nn(C)c(C(=O)NCc2ccc(C(C)(C)C)cc2)c1Cl | inactive
N#Cc1nn(-c2c(Cl)cc(C(F)(F)F)cc2Cl)c(N)c1S(=O)C(F)(F)F (configuration not stated) | inactive
Oc1ccccc1-c1ccccc1 | inactive
COC(=O)C(C)Oc1ccc(Oc2ccc(Cl)cc2Cl)cc1 (configuration not stated) | inactive
CC1COC(Cn2cncn2)(c2ccc(Oc3ccc(Cl)cc3)cc2Cl)O1 (configuration not stated) | inactive
Cc1cc(Cl)ccc1OCC(=O)O | inactive
CCOC(=O)CC(SP(=S)(OC)OC)C(=O)OCC (configuration not stated) | inactive
CO/C=C(/C(=O)OC)c1ccccc1Oc1cc(Oc2ccccc2C#N)ncn1 | inactive
CCNc1nc(Cl)nc(NC(C)C)n1 | inactive
